Values joined by “and” are separate entries in the source; they are usually repeats but may differ in a detail not shown here. Equal values may be shown once. Unmarked numbers belong to inactive results. Active and inactive are the calls of the source. The call rests on the fitted dose curve; in most records, active means well fitted activation curve with a large enough effect; inconclusive means small, poorly fitted or top-dose-only effect; inactive means flat fitted curve, though single readings scatter.
Potency means the concentration at half of the fitted maximal effect.

The target of this assay is Peroxisome proliferator-activated receptor alpha (Homo sapiens) (UniProt Q07869). The assay is described as follows: qHTS assay for small molecule agonists of the peroxisome proliferator-activated receptor alpha (PPARalpha) signaling pathway (AID 651778). On max response: % of control where 0% means no effect. The settings on record: PathHunter PPARalpha complementation, chemiluminescence, 6 h; max response: stronger effect = higher value. The text has this: National Center for Advancing Translational Sciences [NCATS]
Peroxisome proliferator-activated receptor alpha (Homo sapiens), sequence (Q07869 whole entry, looked up): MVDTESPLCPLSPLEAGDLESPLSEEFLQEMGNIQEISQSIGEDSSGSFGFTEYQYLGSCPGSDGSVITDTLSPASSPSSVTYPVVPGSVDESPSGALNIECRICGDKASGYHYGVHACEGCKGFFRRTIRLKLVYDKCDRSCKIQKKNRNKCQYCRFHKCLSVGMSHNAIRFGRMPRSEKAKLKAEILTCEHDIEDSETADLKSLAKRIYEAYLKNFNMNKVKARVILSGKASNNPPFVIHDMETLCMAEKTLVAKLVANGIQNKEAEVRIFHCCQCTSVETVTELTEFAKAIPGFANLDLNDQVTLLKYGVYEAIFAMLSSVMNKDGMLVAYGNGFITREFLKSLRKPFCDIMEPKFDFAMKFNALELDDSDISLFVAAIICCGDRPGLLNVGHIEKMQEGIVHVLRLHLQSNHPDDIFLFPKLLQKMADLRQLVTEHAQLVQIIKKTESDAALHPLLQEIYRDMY
NIH Chemical Genomics Center [NCGC]
U.S. Environmental Protection Agency [EPA]
National Institutes of Environmental Health Sciences [NIEHS]
National Toxicology Program [NTP]
The Peroxisome proliferator-activated receptors (PPARs) are lipid-activated transcription factors of the nuclear receptor superfamily with three distinct subtypes (alpha, garmma and beta/delta). All these subtypes heterodimerize with retinoid X receptor and have different physiological functions. PPARalpha is highly expressed in tissues with high rates of mitochondrial fatty acid oxidation, such as liver, heart, muscle, kidney and cells of the arterial wall. PPARalpha is a major regulator of lipid metabolism and energy homeostasis.
A cell based assay was used to identify activators of PPARalpha. The assay detects binding of a ligand to PPARalpha leading to its activation, translocation and complementation thus forming a functional enzyme capable of hydrolyzing the substrate molecule and generating chemiluminescent signal.
2,000 cells in 6 uL/well were dispensed into white wall/solid bottom 1536-well plates using a Multidrop Combi (Thermo Scientific) dispenser. After incubation 37 C and 5% CO2 overnight, 23 nL compound or DMSO only were transferred by a pin tool. The plates were incubated for 6 hr at 37 C and 5% CO2. 3 ul PathHunter detection reagent (Discoverx) was then added to each well and following 60 min incubation at room temperature, chemiluminescence was quantified on a ViewLux CCD-based plate reader.
`O=S(=O)(O)C(F)(F)C(F)(F)C(F)(F)C(F)(F)C(F)(F)C(F)(F)C(F)(F)C(F)(F)F`: the max response was -0.394% and 4.02%. The same measure, in the same setting: in the case of `O=[N+]([O-])/N=C1\NCCN1Cc1ccc(Cl)nc1` it was -0.352%.

On to `COC(C)(C)CCCC(C)C/C=C/C(C)=C/C(=O)OC(C)C` (stereo not given), for which the max response is 3.83% and 3.99%.

As for `CCCCCCCCCC(CC)c1ccc(S(=O)(=O)O)cc1` (stereo not given), the max response is 1.36%. Still for that read-out and setting: the value for `C=CC(=O)NCNC(=O)C=C` was -3.68% and -5.17%; that for `CCCCCCCCc1ccc(O)cc1` was 18.3% and 5.8%. The same measure, in the same setting: in the case of `O=C(O)c1cc(Oc2ccc(C(F)(F)F)cc2Cl)ccc1[N+](=O)[O-]` it was -3.73%. The same measure, in the same setting: in the case of `Nc1ccc(N=Nc2ccccc2)cc1` it was -2.06%; in that of `C=CCC1=C(C)C(OC(=O)C2C(C=C(C)C)C2(C)C)CC1=O` (stereo not given), 4.18%.

For the compound `CC(=O)[O][Hg][c]1ccccc1`, the max response is -13.3% and -4.57%. The same measure, in the same setting: the value for `O=C(O)COc1nc(Cl)c(Cl)cc1Cl` was -3.53%. Regarding `OCCCBr`, the max response was -3.35%.

Consider `COc1nn(CSP(=S)(OC)OC)c(=O)s1`, for which the max response was -1.93%. Consider `CCCCC(CC)COC(=O)c1ccccc1C(=O)O` (stereo not given), for which the Potency was 28.2 µM (active). For the compound `ClC1=C(Cl)[C@]2(Cl)[C@@H]3[C@@H]4C[C@@H]([C@H]5O[C@@H]45)[C@@H]3[C@@]1(Cl)C2(Cl)Cl`, the max response was 12.3%. The same measure, in the same setting: in the case of `COc1ccc(C(c2ccc(OC)cc2)C(Cl)(Cl)Cl)cc1` it was 12.2% and 6.03% and 0.144%; in that of `CCO/N=C(\CC)C1=C(O)CC(c2c(C)cc(C)cc2C)CC1=O` (stereo not given), -0.461%; in that of `O=C(Nc1ccccc1-c1ccc(Cl)cc1)c1cccnc1Cl`, 0.0876%.

With `O=[N+]([O-])c1c2ccccc2cc2ccccc12`, the max response is 5.89%. Same read-out and setting: in the case of `CCCCCCCCCCCCCCCC[N+](C)(C)C` it was 1.77% and -0.579%; in that of `O=C(O)C(Cl)Cl`, -0.693% and -4.76%. As for `CCCCOC(=O)c1ccccc1C(=O)OCc1ccccc1`, the max response was -3.94% and -0.0123%. Still for that read-out and setting: in the case of `Clc1cnc(Oc2ccc(Oc3ncc(Cl)cc3Cl)cc2)c(Cl)c1` it was 2.8%; in that of `Nc1ccc(Sc2ccc(N)cc2)cc1`, -3.47% and -0.953%; in that of `CN(C)NC(=O)CCC(=O)O`, 0.401% and -4.12%.

`CC(C)(C)C(O)C(Oc1ccc(Cl)cc1)n1cncn1` (stereo not given): the max response is -0.528%. Same read-out and setting: the value for `CCOP(=O)(NC(C)C)Oc1ccc(SC)c(C)c1` (stereo not given) was 2.22% and -0.0211%; that for `CCCCC(CC)COC(=O)c1ccccc1C(=O)OCC(CC)CCCC` (stereo not given) was -1.13% and 3.57%; that for `C1CCC(NC2CCCCC2)CC1` was 0.749% and -0.258% and -1.01%. Same read-out and setting: the value for `O=C(O)COc1ccccc1` was -1.23%; that for `CN(C)[C@@H]1C(=O)C(C(N)=O)=C(O)[C@@]2(O)C(=O)C3=C(O)c4c(O)cccc4[C@@](C)(O)[C@H]3[C@H](O)[C@@H]12` was -3.16% and 0.185% and -4.32%. On the same count and under the same terms, in the case of `O=S(=O)(O)C(F)(F)C(F)(F)C(F)(F)C(F)(F)F` it was 5.33% and 1.27%.

On to `c1cc2ccc3cccc4ccc(c1)c2c34`, for which the max response is -3.14% and -4.98%.

Take `Cc1cc(O)ccc1Cl`: the max response was -2.23%.

Regarding `O=[N+]([O-])c1c(Cl)c(Cl)cc(Cl)c1Cl`, the max response is 0.293%. On the same count and under the same terms, the value for `Nc1ccc(Cl)cc1` was 8.91%; that for `CC(C)Oc1cccc(NC(=O)c2ccccc2C(F)(F)F)c1` was 3.69%; that for `O=[N+]([O-])c1cc([N+](=O)[O-])c2ccccc2c1` was -4.32%. Still for that read-out and setting: in the case of `Nc1c(Cl)c(Cl)c(Cl)c(Cl)c1Cl` it was -0.704%; in that of `Nc1ccc([N+](=O)[O-])cc1`, -2.66%.

The values above are taken from PubChem BioAssay (NCATS).
